Consider 86 molecules from PubChem BioAssay AID1745848 (National Center for Advancing Translational Sciences (NCATS), 2022).

Out of some 2,100 compounds screened, about 940 (45%) were called active. Not shown: some 48% with an inconclusive outcome. So high a share suggests a set chosen from earlier hits. This is one part of the list. Values without a mark were called inactive. The call rests on the fitted dose curve; in most records, active means well fitted inhibition curve with a large enough effect; inconclusive means small, poorly fitted or top-dose-only effect; inactive means no such curve, though single readings can be large or run the other way.
Potency means the concentration at half of the fitted maximal effect.

This experiment can be described thus: Confirmatory qHTS for Inhibitors of ATXN expression. Further: nearly all actives have a fitted effect of over 65% in size.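 On activity change, negative = inhibition: 0% = DMSO vehicle wells and -100% = medium-only wells without cells.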 The note with it: ATXN2-luciferase reporter cells, luminescence, 24 h; series mostly up to 11.5 µM; activity change, negative = inhibition: at the top concentration. In a few lines: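 A titration, incubated 24 h with reporter cells expressing ATXN2-luciferase. Luminescence (SteadyGlo) gives ATXN2 expression, multiplexed GF-AFC fluorescence gives viability; normalised to DMSO and medium-only wells.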
`Cc1cccc(Nc2nc(N)nc(CCl)n2)c1C`: the “activity change, negative = inhibition” value was -14.3%.
On to `Oc1c(C(Nc2cccc(C(F)(F)F)c2)c2ccncc2)ccc2cccnc12` (stereo unspecified), for which the Potency was 3.55 µM (active).
Same read-out and setting: the same measure for `CN(C)CCNC(=O)c1ccc(Cl)c2cc3ccccc3nc12`: 6.31 µM (active); for `O=C(N/N=C/c1cc([N+](=O)[O-])ccc1O)c1cc(-c2ccccc2)nc2ccccc12`: 3.16 µM (active).
Same read-out and setting: the same measure for `C=CCSc1nc2ccccc2n1C(=O)/C=C/c1ccc(OC)c(OC)c1`: 2.82 µM (active).
As to `CC(C)C[C@H](N)c1cn([C@@H](CCCCN)C(=O)N2CCNCC2)nn1`, the “activity change, negative = inhibition” value was -10.6%.
With `CCNc1ccc(Br)cc(C(=O)/C=C/c2ccccc2Cl)c1=O`, the “activity change, negative = inhibition” value is 0.525%.
With `NC(Cc1ccc(Cl)cc1)c1csc(NC(=O)Nc2ccccc2-c2ccccc2)n1` (stereo unspecified), the Potency was 3.16 µM (active).
Still for that read-out and setting: then `CCCCC(=O)NC(c1ccc(Cl)cc1)c1ccc2cccnc2c1O` (stereo unspecified), with 1.41 µM (active).
Still for that read-out and setting: the same measure for `CN(C)CCNC(=O)c1cccc2[nH]c(-c3ccncc3)nc12`: 2.82 µM (active); for `O=C(COc1ccc(F)cc1)N/N=C/c1cccc2cccnc12`: 3.55 µM (active).
Turning to `CCCCC1C(=O)CC[C@H]2[C@@H]1CC(=O)[C@@H]2C/C=C\CCCC(=O)O` (stereo partly specified), the “activity change, negative = inhibition” value is -21.7%.
Take `O=C(O)CSc1cc(NS(=O)(=O)c2cccc([N+](=O)[O-])c2)c2ccccc2c1O`: the Potency was 3.16 µM (active).
With `NS(=O)(=O)c1ccc(Nc2nc(-c3ccc(F)cc3)cs2)cc1`, the “activity change, negative = inhibition” value is -25.8%.
Consider `O=C(/C=C/Nc1ccc(S(=O)(=O)Nc2ncccn2)cc1)c1ccc(Cl)c(Cl)c1`, for which the “activity change, negative = inhibition” value is -22.7% [at 57.5 µM].
On the same count and under the same terms, the same measure for `c1ccc2c(c1)c1c(c3ccccc32)CN2CCCC2C1` (stereo unspecified): -29.2% [at 57.5 µM].
Turning to `NC(Cc1ccc(F)cc1)c1csc(NC(=O)NC(c2ccccc2)c2ccccc2)n1` (stereo unspecified), the Potency is 28.2 µM (active).
The same measure, in the same setting: the same measure for `CC(=O)Nc1ccc(Nc2c3ccccc3nc3ccccc23)cc1`: 3.55 µM (active); for `Cc1cc(C)nc(N/N=C2/CCCC/C2=C\c2ccccc2)n1`: 2.82 µM (active); for `Cc1[nH]n(-c2ccccc2)c(=O)c1C=Nc1cccc2cccnc12`: 1.78 µM (active).
The same measure, in the same setting: then `OC[C@@H]1CN(Cc2ccc(-c3ccccc3)cc2)C[C@H](n2cnc3c(Nc4ccccc4)ncnc32)O1`, with 15.8 µM (active).
The same measure, in the same setting: the same measure for `O=[N+]([O-])c1ccccc1S(=O)(=O)Nc1cccc2cccnc12`: 10 µM (active); for `CC(=O)NC(c1ccc(C)cc1)c1cc(Cl)c2cccnc2c1O` (stereo unspecified): 2.51 µM (active); for `O=C(/C=C/c1ccccc1)NC(=S)NNC(=O)c1cnccn1`: 7.94 µM (active).
`O=C(Nc1ccc(CN2CCCCC2)cc1)Nc1ccc(Br)cc1Cl`: the Potency is 25.1 µM (active).
As to `COc1cc(C(=O)N/N=C(\c2ccccc2)c2ccccn2)cc(OC)c1OC`, the Potency is 0.355 µM (active).
On the same count and under the same terms, then `Cc1nc2ccc(NC(=O)c3ccc(S(=O)(=O)N(C)c4ccccc4)cc3)cc2s1`, with 2.24 µM (active); and `C(=N\Nc1ccc2nncn2n1)/c1ccccn1`, with 17.8 µM (active); and `C/C(=N\NC(=O)C1COc2ccccc2O1)c1ccccn1` (stereo unspecified), with 0.631 µM (active).
Same read-out and setting: the same measure for `Cc1cc(Cl)c(C(=O)Nc2cccc(C(F)(F)F)c2)c(C)n1`: 11.2 µM (active); for `COc1cccc(N2CCN(c3nc(-c4ccccc4C)cc(=O)[nH]3)CC2)c1`: 0.398 µM (active); for `COc1ccccc1C(=O)NNC1=C(C(=O)C(F)(F)F)CCC1`: 1.58 µM (active).
The same measure, in the same setting: the same measure for `O=C(/C=C/c1ccccc1)c1cc(Br)ccc(=O)c1O`: 28.2 µM (active).
`COc1ccc(Cc2nnc(N/N=C/c3ccc(O)cc3)[nH]c2=O)cc1OC`: the Potency was 0.631 µM (active).
For `CCCOc1ccc(C(=O)NC(=S)NNC(=O)c2c(-c3ccccc3)noc2C)cc1`, the “activity change, negative = inhibition” value is -5.12%.
In the case of `COc1cc2[nH]c(=O)n(CCCCCC(=O)N3CC=C(c4ccccc4)CC3)c(=O)c2cc1OC`, the Potency was 3.16 µM (active).
Still for that read-out and setting: the same measure for `O=C(Nc1ccc(F)cc1)Nc1cc(OCC(F)(F)F)cc(OCC(F)(F)F)c1`: 3.55 µM (active).
As to `CC(C)Nc1nc(-c2ccccn2)nc(-c2ccccc2)c1C#N`, the “activity change, negative = inhibition” value was -21.5% [at 57.5 µM].
Turning to `O=C1/C(=C/c2ccc([N+](=O)[O-])cc2)C=C(c2ccccc2)N1c1ccc(O)cc1`, the Potency was 2.51 µM (active).
Still for that read-out and setting: the same measure for `CCCCOc1ccccc1NC(=O)Cn1c(-c2nonc2N)nc2ccccc21`: 3.98 µM (active); for `COc1ccc(C(=O)c2sc(Nc3ccccc3)nc2N)cc1OC`: 28.2 µM (active).
As for `O=C(N/N=C/c1cc([N+](=O)[O-])ccc1O)c1c[nH]c2ccccc12`, the Potency is 17.8 µM (active).
Still for that read-out and setting: the same measure for `O=c1cc(-c2c(F)c(F)c(F)c(F)c2F)oc2ccccc12`: 3.55 µM (active).
For the molecule `Cc1[nH]c2ccccc2c1SCc1nnc(SCc2ccc(Cl)cc2)n1C`, the Potency was 31.6 µM (active).
`COCc1ccc(CN2CCC(C(=O)Nc3cccc(-c4cccc(Cl)c4)c3)CC2)o1`: the Potency was 25.1 µM (active).
On the same count and under the same terms, then `O=C1N(c2ccccc2)C[C@@H]2C[C@@H](c3cc4ccccc4o3)N3CCC[C@@]123`, with 0.316 µM (active).
In the case of `CCCCC(=O)NC(c1ccc(N(C)C)cc1)c1ccc2cccnc2c1O` (stereo unspecified), the Potency was 1.26 µM (active).
With `Cc1ccc(NC(=O)CSc2n[nH]c(-c3ccccn3)n2)cc1`, the Potency was 2.82 µM (active).
In the case of `O=C(N/N=C\c1c(O)ccc2ccccc12)c1cncc(Br)c1`, the Potency is 0.251 µM (active).
Still for that read-out and setting: the same measure for `CN(CC(=O)NCc1ccc(F)cc1)CC(=O)Nc1ccc(Cl)c(C(F)(F)F)c1`: 25.1 µM (active).
Consider `CCc1nc2ccccc2c(C(=O)OCC(=O)Nc2cccc(S(=O)(=O)NC3=NCCCCC3)c2)c1C`, for which the Potency was 17.8 µM (active).
In the case of `NC(Cc1ccc(F)cc1)c1csc(Nc2cc(NCc3ccco3)ncn2)n1` (stereo unspecified), the “activity change, negative = inhibition” value was 40.8%.
As to `CCOc1ccc(Nc2c3ccccc3nc3ccccc23)cc1`, the Potency was 12.6 µM (active).
With `CCCCCn1c(CN2CCN(c3cccc(Cl)c3)CC2)nc2c1c(=O)[nH]c(=O)n2C`, the Potency is 25.1 µM (active).
As to `C/C(=N\Nc1cc(N2CCOCC2)nc(C)n1)c1cccc([N+](=O)[O-])c1`, the “activity change, negative = inhibition” value is -16.7%.
Turning to `O=C(N/N=C/c1c(O)n(Cc2ccccc2)c(=O)c2ccccc12)c1cccnc1`, the Potency is 15.8 µM (active).
Consider `Cc1ccc(S(=O)(=O)NCC(=O)N/N=C/c2ccccc2O)cc1`, for which the Potency was 3.16 µM (active).
In the case of `Cc1cc(C)n(-c2nc(Nc3ccccc3C(F)(F)F)nc(-n3nc(C)cc3C)n2)n1`, the Potency is 3.16 µM (active).
Same read-out and setting: then `CCCC(=O)NC(c1ccc(OC)c(OC)c1)c1cc(Cl)c2cccnc2c1O` (stereo unspecified), with 2.51 µM (active); and `COc1ccc(F)cc1-c1cc(NC=O)c2ncc(-c3cccc(C(=O)N(C)C)c3)n2c1`, with 3.55 µM (active).
Still for that read-out and setting: then `COc1ccc(C(NC(=O)c2cccnc2)c2cc(Cl)c3cccnc3c2O)cc1OC` (stereo unspecified), with 2.51 µM (active).
Regarding `CC(Oc1ccc(Cl)cc1)C(=O)NNC(=S)NC(=O)c1ccco1` (stereo unspecified), the Potency was 14.1 µM (active).
The same measure, in the same setting: then `N=c1c2c(n(Cc3ccc(Br)cc3)c3c1CCC3)CCCC2`, with 1.12 µM (active).
Regarding `Cc1cc2sc3ccc(C#CC4(O)CCCCC4)cc3c(=O)c2cc1C`, the “activity change, negative = inhibition” value was -96.9% [at 57.5 µM].
For the molecule `CC(C)[C@H](CO)Nc1nc(NCc2ccc(S(N)(=O)=O)cc2)c2ncn(C(C)C)c2n1`, the Potency was 2 µM (active).
The same measure, in the same setting: then `COc1cccc(CN(C)C(=O)CNC(=O)c2ccc(-c3ccccc3)cc2)c1OC`, with 14.1 µM (active); and `CC(OC(=O)c1cc(Br)ccc1O)C(=O)Nc1ccc(S(=O)(=O)N2CCCC2)cc1` (stereo unspecified), with 28.2 µM (active).
With `FC(F)(F)c1nc(-c2cccs2)ncc1-c1nnnn1-c1ccc(Cl)cc1`, the Potency was 20 µM (active).
On the same count and under the same terms, the same measure for `CCN(CC)S(=O)(=O)c1cccc(C(=O)N/N=C(\C)c2ccc(O)cc2O)c1`: 3.16 µM (active).
Turning to `COc1ccc(/C=C2\SC(=S)N(CCCC(=O)NNC(=O)c3ccccc3O)C2=O)cc1`, the Potency was 3.98 µM (active).
Still for that read-out and setting: then `Cc1cc(NCc2ccccn2)n2nc(C)c(-c3ccc(Cl)cc3)c2n1`, with 15.8 µM (active); and `CC(=O)NC(C)c1cc(Cl)c2cccnc2c1O` (stereo unspecified), with 3.98 µM (active).
With `COC1=CC(=O)C=C(OC)C1(O)CC(C)=O`, the “activity change, negative = inhibition” value was -9.18% [at 57.5 µM].
On to `CC1(C(=O)NC2CCN(Cc3ccccc3)CC2)CCN1Cc1ccc2ccccc2c1` (stereo unspecified), for which the Potency was 2.51 µM (active).
On the same count and under the same terms, then `C=CCc1cccc(/C=N/NC(=O)CNc2ccccc2)c1O`, with 2.82 µM (active).
Turning to `O=C(Nc1cccc2cccnc12)c1csc(COCCO)n1`, the “activity change, negative = inhibition” value was -22.5% [at 57.5 µM].
On to `CN(C)CCNc1ncnc2c1sc1nc(N3CCOCC3)c3c(c12)CC(C)(C)SC3`, for which the Potency was 15.8 µM (active).
Consider `CCc1nc2ccccc2c(C(=O)OCC(=O)Nc2ccc(NC(C)=O)cc2)c1C`, for which the “activity change, negative = inhibition” value is -25.1%.
As for `O=C(CSc1n[nH]c(-c2ccccn2)n1)Nc1cccc(Cl)c1`, the Potency was 3.55 µM (active).
Take `CCCC(=O)NC(c1ccccc1)c1ccc2cccnc2c1O` (stereo unspecified): the Potency is 2.82 µM (active).
For the molecule `Cn1cccc1/C=N/N1CCN(Cc2ccccc2Cl)CC1`, the “activity change, negative = inhibition” value was -21.1% [at 57.5 µM].
For `C[C@@H]1C[C@@H]2O[C@H]2/C=C\C=C\C(=O)Cc2c(Cl)c(O)cc(O)c2C(=O)O1`, the Potency is 0.631 µM (active).
On the same count and under the same terms, the same measure for `CCc1nnc(NC(=O)c2ccc(S(=O)(=O)N(C)Cc3ccccc3)cc2)o1`: 20 µM (active).
Same read-out and setting: then `Cc1onc(-c2c(Cl)cccc2Cl)c1C(=O)N/N=C(\N)COc1ccc(Cl)cc1`, with 2.51 µM (active); and `CCN1C(=O)/C(=C/c2nc3ccccc3c(=O)n2-c2ccccc2)c2ccccc21`, with 25.1 µM (active); and `COc1ccc(-c2nn(-c3ccccc3)cc2C(=O)NC(=S)NNC(=O)c2ccncc2)cc1`, with 15.8 µM (active).
